From PubChem BioAssay AID504895 (National Center for Advancing Translational Sciences (NCATS), 2011)
Results filed as inconclusive are left out. Calls of active or inactive are those of the source. Calls follow the shape of the dose curve; as a rule, active = well fitted curve in the direction sought with a large enough effect; inconclusive = small, poorly fitted or top-dose-only effect, or another doubt; inactive = no such curve, though single readings can be large or run the other way.

target: Protein phosphatase EYA2 (Homo sapiens) (UniProt O00167); assay: Inhibitors of Eya2ED: Hit Confirmation in Primary Screen; details: Recombinant Eya2ED, OMFP fluorescence phosphatase assay; series mostly up to 76.9 µM; activity change, negative = inhibition: at the top concentration
Sequence (O00167 whole entry, looked up): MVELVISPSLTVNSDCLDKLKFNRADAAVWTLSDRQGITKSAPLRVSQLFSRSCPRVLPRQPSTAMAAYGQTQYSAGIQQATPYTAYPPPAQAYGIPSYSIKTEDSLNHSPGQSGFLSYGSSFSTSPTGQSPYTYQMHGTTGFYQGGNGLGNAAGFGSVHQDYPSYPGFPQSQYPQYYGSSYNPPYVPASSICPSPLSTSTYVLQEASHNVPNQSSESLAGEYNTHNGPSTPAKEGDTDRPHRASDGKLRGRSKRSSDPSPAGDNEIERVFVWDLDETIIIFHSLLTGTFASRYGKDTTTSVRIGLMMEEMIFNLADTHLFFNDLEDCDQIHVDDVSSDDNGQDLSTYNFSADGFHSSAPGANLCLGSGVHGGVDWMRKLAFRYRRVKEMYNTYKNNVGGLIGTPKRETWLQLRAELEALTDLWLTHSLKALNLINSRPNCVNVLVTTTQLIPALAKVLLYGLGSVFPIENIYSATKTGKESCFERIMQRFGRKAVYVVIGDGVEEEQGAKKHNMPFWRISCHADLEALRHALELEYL
How it was run: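 Hits were retested as 12-point titrations. Compound sat 10 min at ambient with Eya2 (0.2 uM in dispense) in HEPES pH 7.5 buffer with NaCl, MgCl2, BSA and DTT, then OMFP substrate (50 uM in dispense) was added. Dephosphorylation was read by fluorescence at 485/525 nm after a further 10 min.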

Activity change, negative = inhibition, inactive:
Cc1c(NS(=O)(=O)c2ccc(N)cc2)c(=O)n(-c2ccccc2)n1C -15.5%
COc1c(O)ccc(/C=N\NC(=O)c2ccc3c(c2)OCO3)c1[N+](=O)[O-] -18%
O=C(C[C@H]1C/C=C/CC[C@H](Cc2ccc(F)cc2)C(=O)O[C@H](c2ccccc2)CNC1=O)NCCO -32.4%
Cc1ccc(CCNC(=O)c2cc(C)nn2-c2ccccc2)cc1 -19%
O=S(=O)(c1ccc(F)cc1)N1CCC2(CC1)OCCN2S(=O)(=O)c1cccs1 -15.4%
O=C(NCc1ccccn1)C1CCCN(Cc2cnn(-c3ccccc3)c2-n2cccc2)C1 (stereo unspecified) 0.326%
Cc1cccc(C(=O)Nc2c(C(=O)N(C)C)cnn2-c2ccccc2)c1 -13.3%
CCCc1nnc(SCc2ccc(C(=O)OC)o2)n1N 7.95%
CCC(C)N(C(=O)c1csnn1)C(C(=O)NC1CCCC1)c1ccccc1F (stereo unspecified) -5.36%
Cc1nn(-c2nc(-c3ccco3)cc(C(F)(F)F)n2)c(C)c1Cl -6.37%
COc1ccc2oc(C(=O)OCC(=O)N3CCCCC3C)c(C)c2c1 (stereo unspecified) -10.1%
CCCC(=O)Nc1cccc(NC(=O)c2ccc3c(c2)OCCO3)c1 -35%
CO/N=C(\N)c1nonc1N 14.5%
O=C(N/N=C/c1ccc(Sc2nc3ccccc3[nH]2)o1)c1ccncc1 -12.2%
COc1ccccc1OCCCCOc1ccccc1F -3.36%
CC(=O)c1c(C)[nH]c(C(=O)NNC(=O)c2ccc(Br)cc2)c1C -4.21%
Cc1ccc2occ(/C=N/NC(=O)[C@@H](N)Cc3ccccc3)c(=O)c2c1 12.1%
COc1ccc(C(=O)NCCSCc2ccccc2C)cc1 -14.1%
Cn1c(CNC(=O)c2ccc(Cl)cc2)nnc1SCC(=O)NC1=NCCS1 -10.6%
O=C(COc1cccc(C(F)(F)F)c1)NCC(c1ccco1)N1CCCC1 (stereo unspecified) -8.36%
O=C(N/N=C/c1ccc(Sc2ccccn2)o1)c1cc2ccccc2cc1O -21.1%
O=C(Cc1ccccc1F)NC1CCCN(Cc2ccc(Cl)cc2)C1 (stereo unspecified) -14.9%
CC(=O)c1c(C)[nH]c(C(=O)COC(=O)COc2ccccc2)c1C 16%
CCN(C(=O)COC(=O)c1cc(OC)c(OC)cc1[N+](=O)[O-])C1CCS(=O)(=O)C1 (stereo unspecified) 8.87%
O=C(NCCc1ccc(Cl)cc1)C1CCN(C(=O)N2CCOc3ccccc32)CC1 -4.76%
Cc1cccc(-n2c(-c3csc(C(C)C)c3)n[nH]c2=S)c1 -18.6%
CN(CCCC(=O)N1CCN(c2ncccn2)CC1)S(=O)(=O)c1ccc(F)cc1 -1.76%
CSCC[C@H](NC(=O)[C@@H]1Cc2ccccc2CN1)C(=O)Nc1ccc2c(c1)OCCO2 0.798%
CC(C)(C)C(=O)Nc1nc(=S)ss1 -11.3%
Cc1cc(C(N)=O)nn1-c1c(Cl)cc(Cl)cc1Cl -17%
Cc1ccc(S(=O)(=O)NNC(=S)NCCc2ccccc2)cc1 -8.51%
